# Compound activity (PubChem)
# PNC assembly inh: perinucleolar compartment assembly inhibition | PC3M PTB-GFP, PNC prevalence imaging, 16 h; hits give low values | hit rate 3.1% among 140,000 | activity change (PNC), negative = inhibition, % at 10 µM;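 active = readout at or below -70, meaning at least 70% loss of cells showing the perinucleolar compartment, a nuclear body marking cancer cells; inconclusive = readout between -30 and a set limit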
#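 Compounds are pinned in duplicate onto adhered PC3M cells stably expressing GFP-tagged PTB and incubated 16 h at 37 C. Cells are then fixed, nuclei stained with Hoechst, and PNC-positive cells counted.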
# 12-hLO inh: 12-hLO (ALOX12) enzyme inhibition; Potency, µM (titrated, usually from 57.1 µM), most hits filed as inhibitors; P18054; hit rate 0.12% among 150,000; purified 12-hLO, xylenol orange hydroperoxide absorbance; AID 1452; also: nearly all actives have a fitted effect of over 55% in size
#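 Hydroperoxide output read as Fe(III)-xylenol orange absorbance, 573-to-405 nm ratio, after 30 min reaction with 40 uM arachidonic acid. Enzyme: 150 nM purified human 12hLO, 15 min compound preincubation; 25 mM Hepes pH 7.0, room temperature.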
# ALDH1A1 inh: ALDH1A1 (human) enzyme inhibition; P00352; Purified ALDH1A1, NADH fluorescence, propionaldehyde substrate; Potency, µM (doses to about 75.3 µM), usual class: inhibitors; hit rate 7.3% among 220,000; AID 1030; active = well fitted inhibition curve with a large enough effect, not every such curve was filed as active; inconclusive = small, poorly fitted or top-dose-only effect, or another doubt; inactive = no such curve, though single readings can be large or run the other way
# Target sequence (P00352 whole entry, looked up): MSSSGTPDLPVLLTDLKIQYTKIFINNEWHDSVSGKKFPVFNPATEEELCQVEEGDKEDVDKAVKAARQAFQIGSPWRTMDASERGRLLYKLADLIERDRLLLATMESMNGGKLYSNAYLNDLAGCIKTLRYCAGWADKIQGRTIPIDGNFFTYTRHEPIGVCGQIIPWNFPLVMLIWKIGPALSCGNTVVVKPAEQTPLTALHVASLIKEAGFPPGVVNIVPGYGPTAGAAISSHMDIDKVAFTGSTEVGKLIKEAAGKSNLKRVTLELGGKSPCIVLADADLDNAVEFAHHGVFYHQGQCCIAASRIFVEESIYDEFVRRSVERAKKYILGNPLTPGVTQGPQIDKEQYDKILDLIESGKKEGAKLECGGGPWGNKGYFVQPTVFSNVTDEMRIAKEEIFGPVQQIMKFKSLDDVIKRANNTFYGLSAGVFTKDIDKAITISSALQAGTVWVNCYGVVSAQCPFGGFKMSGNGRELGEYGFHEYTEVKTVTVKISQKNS
# IMPase cell inh: IMPase inhibition in cells | CHO-M1 cells, IP1 accumulation, HTRF TR-FRET ratio | inhibition (IP1 accumulation), % at 46.1 µM | 120,000 tested, under 10 active; active = well fitted curve in the direction sought with a large enough effect in the signal ratio, not every such curve was filed as active; inconclusive = small, poorly fitted or top-dose-only effect, or a change in a side signal; inactive = no such curve, though single readings can be large or run the other way; the % refers to the signal ratio;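 also: cells stimulated with carbachol in lithium chloride buffer; higher means more IMPase inhibition seen as more IP1 and lower FRET ratio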
#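 The IP-One HTRF competitive assay in carbachol-stimulated CHO-M1 cells quantifies cellular IP1. Compounds spanned up to 46 uM final, and activity is expressed as AC50 from concentration-response fits of the ratio and donor data.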
# HPGD block: inhibitors of human 15-hydroxyprostaglandin dehydrogenase (HPGD); purified HPGD, NADH fluorescence kinetic, PGE2 substrate; P15428; Potency, µM, hits mostly inhibitors; hit rate 4.3% among 150,000; active = well fitted inhibition curve with a large enough effect, not every such curve was filed as active; inconclusive = small, poorly fitted or top-dose-only effect, or another doubt; inactive = no such curve, though single readings can be large or run the other way
# Target sequence (P15428 whole entry, looked up): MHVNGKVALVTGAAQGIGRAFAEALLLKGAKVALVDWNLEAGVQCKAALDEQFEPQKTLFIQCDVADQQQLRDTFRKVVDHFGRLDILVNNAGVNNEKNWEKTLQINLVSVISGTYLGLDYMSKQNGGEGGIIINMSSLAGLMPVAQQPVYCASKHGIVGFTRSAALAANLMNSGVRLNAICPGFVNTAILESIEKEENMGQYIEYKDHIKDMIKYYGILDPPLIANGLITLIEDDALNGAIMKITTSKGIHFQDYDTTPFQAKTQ
#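 20 nM HPGD preincubated 15 min at room temperature with compound in 50 mM Tris-HCl pH 8, 0.01% Tween 20. Started with 1 mM NAD+ and 30 uM prostaglandin E2; NADH fluorescence (360/450 nm) read 5 times over 30-s intervals, last minus first.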
# IMPase Li inh: cell-permeable IMPase inhibitors with lithium potentiation; CHO-M1 cells, IP1 TR-FRET (IP-One), carbachol + lithium; Potency, µM (top dose mostly 59.4 µM), usual class: inhibitors; hit rate 0.35% among 210,000; AID 1457;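 also: IP1 builds up when IMPase is blocked and the TR-FRET signal falls; nearly all actives have a fitted effect of over 50% in size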
#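 Readout is a homogeneous TR-FRET IP1 immunoassay (Ex 320, Em 665 and 620), where raised cytosolic IP1 lowers signal. Cells were CHO-M1 treated 30 min at 37C with test compounds plus a little lithium; AC50 values came from Hill-equation fitting.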
# A number is an active result; – = inactive; ? = inconclusive; · = no result given; [ ] = dose if it differs, or a comment. In the library only some 11% were active in any assay of this set; here they are far more common. Unless noted, calls follow the shape of the dose curve; as a rule, active = well fitted curve in the direction sought with a large enough effect; inconclusive = small, poorly fitted or top-dose-only effect, or another doubt; inactive = no such curve, though single readings can be large; an effect the other way counts as inactive or inconclusive.
SMILES,PNC assembly inh,12-hLO inh,ALDH1A1 inh,IMPase cell inh,HPGD block,IMPase Li inh
O=C(CSc1nc(-c2ccccc2)[nH]c1-c1ccc(F)cc1)NC1CCCC1,·,·,·,–,·,·
CC1(C#CC[N+]2(C)CCCCC2)CCC2C(O1)c1ccccc1OC2(C)C (stereo not given),·,·,32µM,·,·,–
COc1ccc2cc3cc(C(=O)NCCCN4CCOCC4)oc3nc2c1,–,–,?,–,?,–
CCOC(=O)c1ccc(NC(=O)CSc2nccn2-c2ccc(OCC)cc2)cc1,·,·,·,–,·,·
CC1=CC[C@@]2(CO)COC(c3ccccc3O)C1C2 (stereo not given in full),·,·,?,·,–,–
CCSc1nc(O)c(C2OC(=O)c3c2ccc(OC)c3OC)c(=O)n1CC (stereo not given),-121.8,–,–,–,·,·
Cc1cc(C)nc(NC(=O)CSc2ccccn2)n1,–,–,10µM,?,–,–
O=C(Nc1ccc2oc(-c3cccc4c(Br)cccc34)nc2c1)c1ccc(Br)cc1,·,·,·,–,·,·
O=C1CC[C@](CCc2nc3ccccc3[nH]2)(c2ccccc2)C(=O)N1,·,–[11.4 µM],–[13.5 µM],·,–,–
COc1ccc(C(=O)N2CCCC(CCC(=O)NCc3ccc(F)c(F)c3)C2)cc1F (stereo not given),·,·,–,·,·,–
COCCNc1nc(C)nc2c1nc(-c1ccccc1)n2CCN(C)C,·,–,?,·,?,–
Cc1ccc(CSc2ccc(-c3ccco3)nn2)cc1,–,–,–,–,–,–
CCC(CC)C(=O)Nc1cccc(C(=O)NCCc2ccc(S(N)(=O)=O)cc2)c1,-101,–,–,–,–,–
O=C(Nc1cccc(-c2nc3ccccc3[nH]2)c1)c1c(F)cccc1F,·,·,·,–,·,·
CCOC(=O)c1c(-c2ccc(C)o2)csc1NC(=S)NC(=O)c1cccs1,–,–,18µM,·,?,–
O=Cc1sc(N2CCOCC2)nc1-c1ccccc1,·,·,8.91µM,·,·,14.1µM
CCc1nnc(NS(=O)(=O)c2ccc(NC(=S)NC(=O)c3ccc(Br)cc3)cc2)s1,–,?,–,·,14µM,–
COC(=O)N[C@@H](c1cccc(C)c1)[C@@H](C)[N+](=O)[O-],·,·,–,·,–,–
COCCn1c(=O)c(-c2ccc(F)cc2)nc2cnc(OCc3ccccc3)nc21,·,–,?,·,?,–
CCOC(=O)C1C2C=CC3(CN(Cc4ccccc4)C(=O)C13)O2 (stereo not given),·,·,–,·,·,–
CC1(C)C(c2ccccn2)=[N+]([O-])C(C)(C)N1O,?,–,–,–,–,–
Cc1cc(C)c(NC(=O)/C=C\C(=O)O)c([N+](=O)[O-])c1,–,–,10µM,–,22.4µM,–
CNS(=O)(=O)c1ccc(NC(=S)Nc2ccc3c(c2)OCO3)cc1,·,·,5µM,·,·,–
O=C(NC(=S)N1CCOCC1)c1cc2ccccc2o1,·,·,25.1µM,·,·,–
COc1ccc(CCNC(=O)CSc2nncn2N)cc1OC,-82,–,?,–,–,–
SMILES,PNC assembly inh,12-hLO inh,ALDH1A1 inh,IMPase cell inh,HPGD block,IMPase Li inh
Cc1cccc(NC(=O)c2nc(-c3ccccc3)n(-c3ccccc3)n2)c1C,–,–,32µM,–,–,–
CCCN1C(=O)C(O)(CC(=O)c2ccc(C(C)C)cc2)c2ccccc21 (stereo not given),·,·,·,–,·,·
OCCCSCCO,·,–[11.4 µM],–[13.5 µM],·,–,–
O=C(N/C(=C/c1cn(-c2ccccc2)nc1-c1ccccc1)C(=O)N1CCOCC1)c1ccc(Cl)cc1Cl,–,–,16µM,·,–,–
O=C1C2C3c4ccccc4C(c4ccccc43)C2c2nc3ccccc3n21 (stereo not given),-100.0,–,–,–,–,–
O=C(CSc1ccccn1)Nc1ccc(NC(=O)CSc2ccccn2)cc1,·,·,–,·,·,–
COC(=O)[C@@H]1CCCN1C(=O)[C@H]1C[C@@H]1[C@H](NC(=O)OCc1ccccc1)c1ccccc1,·,–,?,·,–,–
CCCOc1cccc(C(=O)Nc2ccc(-c3cc4ccccc4oc3=O)c(C)c2)c1,·,·,·,–,·,·
C=CCOc1ccc(C2c3c(oc4ccccc4c3=O)C(=O)N2CCCN2CCOCC2)cc1 (stereo not given),–,–,17.8µM,–,–,–
COC(=O)CC1[C@@]2(C)C[C@@]34OC5(C)OC6(CC[C@@]7(C)C(c8ccoc8)OC(=O)C(C(C)=O)C7[C@]6(O5)C(O)[C@@]3(O)C2O)[C@]14C (stereo not given in full),·,–,–,·,–,–
Cc1ccc2oc3c(c(=O)c2c1)C(c1ccc(O)cc1)N(c1nc(C)c(C)s1)C3=O (stereo not given),·,·,·,–,·,·
Cc1ccc(C)c(NC(=O)Cn2cc(C(=O)C3CCCCC3)c3ccccc32)c1,·,·,·,–,·,·
Cn1c(Cn2c(=O)sc3ccccc32)nnc1SCC(=O)NCc1ccc2c(c1)OCO2,?,–,–,–,–,–
O=C(Nc1cccc(F)c1)N1CCC2(CCNCC2)CC1,·,–,?,·,–,–
CN1CCN(C2=C(Cl)C(=O)N(CCc3ccccc3)C2=O)CC1,–,–,?,–,–,–
CCOc1cc(C(=O)OCC(=O)c2c(N)n(C)c(=O)n(C)c2=O)cc(OCC)c1OCC,?,–,–,–,–,–
CCOC(=O)c1c(NC(=O)/C=C/C(=O)O)sc(C)c1-c1ccc(Cl)cc1,·,·,20µM,·,·,–
NNC(=O)/C(=N/Nc1ccccc1)S(=O)(=O)c1ccc(Cl)cc1,?,–,12.6µM,·,–,–
CC1CCCC(NC(=O)CCC(=O)c2ccc(F)cc2)C1C (stereo not given),·,·,16µM,·,·,·
COc1cc([N+](=O)[O-])ccc1NC(=O)CSc1nc2ccccc2n1-c1ccccc1,–,–,10µM,·,–,–
CC[N+]1(C)C2CCC1CC(OC(=O)[C@H]1CCC(C(=O)OC3CC4CCC(C3)[N+]4(C)CC)(c3ccccc3)c3ccccc31)C2 (stereo not given in full),·,·,–,·,·,–
CC(=O)Oc1ccc(C(=O)[C@H]2[C@H]3C(=O)N(c4ccccc4)C(=O)[C@H]3[C@@H]3C=CC=NN32)cc1,–,–,–,·,?,–
O=C(CCN1Cc2ccccc2C1)c1ccc2c(c1)OCCO2,–,–,1.26µM,–[9.22 µM],–,–
O=C(CCCc1nc2ccccc2s1)NCc1ccccc1F,–,–,?,·,32µM,–
CCCCSc1nc(O)c(C2OC(=O)c3c2ccc(OC)c3OC)c(=O)n1C (stereo not given),–,–,–,–,–,–
SMILES,PNC assembly inh,12-hLO inh,ALDH1A1 inh,IMPase cell inh,HPGD block,IMPase Li inh
CCOC(=O)CSc1nnc(CNC(=O)c2ccc(S(=O)(=O)N3CCCC3)cc2)n1C,–,–,18.9µM,–,–,–
CCCCC[C@H](O)CC[C@H]1[C@H](O)CC(=O)[C@@H]1CCCCCCC(=O)O,·,–,–,·,–,–
Cc1nc2nc(CCc3ccccc3)nn2c(C)c1Cl,–,–,–,–,–,–
CCC(/C=C1\Sc2ccc(OC)cc2N1CC)=C\c1sc2ccc(OC)cc2[n+]1CCCS(=O)(=O)[O-],·,·,1.26µM,·,·,–
O=C(CSC1=NC(=O)C(c2ccccc2)C(=O)N1)Nc1ccccc1[N+](=O)[O-] (stereo not given),·,·,?,·,·,–
COc1ccc(O[C@H]2C=C[C@@H](c3ccccc3)O[C@@H]2CO/N=C(\C)CCN2CCCc3nc(C)c(C)cc32)cc1,·,·,–[13.5 µM],·,·,·
O=C(CSCC(=O)Nc1nc(-c2ccc3c(c2)OCO3)cs1)Nc1nccs1,·,·,22.4µM,·,·,–
